In PubChem BioAssay AID2732 (Emory University Molecular Libraries Screening Center, 2010):
Values joined by “and” are separate entries in the source; they are usually repeats but may differ in a detail not shown here. Equal values may be shown once. Hit rate of the full screen: of about 220,000 compounds, about 8,200 (3.7%) were called active.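 How the source made its calls: active means compounds that reduced the stress-induced luciferase reporter signal by more than about 70% of percent inhibition (limit read from the data); inactive means the rest.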 The full list was thinned out, with actives kept by preference. Some compounds were tested as several samples or in several runs, with calls that do not always agree.

Experiment: blockers of ER-stress CHOP reporter expression – cell-based, unfolded protein response, luciferase reporter, primary screen (AID 2732);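 further: 0% = tunicamycin plus vehicle and 100% = wells without tunicamycin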
Details: CHO-K1 CHOP-promoter luciferase, tunicamycin-induced, 15-18 h; at 10 µM; stronger effect = higher value

Structure (SMILES)	inhibition
Cc1ccccc1NC(=O)Nc1ccccc1N1CCCCC1	28.6% (inactive)
Cc1ccc(N2NC(=O)/C(=C/C=C/c3ccco3)C2=O)cc1C	5.23% (inactive)
CCN(CC)S(=O)(=O)c1ccc(C)c(NC(=O)COc2ccc(Br)cc2Cl)c1	88% (active)
CCOC(=O)CNC(=O)CSc1nc2cccnc2n1CC	5.31% (inactive)
CCOC(=O)/C=C/CN(C(=O)OC(C)(C)C)S(=O)(=O)N1CC=CC1	0.06% (inactive)
C=CCNC(=O)CSc1nc2scc(-c3ccco3)c2c(=O)n1CC=C	-19.4% (inactive)
CN(C)CCCn1c(SCCN2C(=O)c3ccccc3C2=O)nc2ccccc2c1=O	4.6% (inactive)
COP1(=O)C[C@@H](O)[C@@H](O)[C@@H](COCc2ccccc2)O1 (stereo not given in full)	-7.84% (inactive)
Cc1ccc(-n2ncc3c(=O)[nH]cnc32)c(C)c1	31.6% (inactive)
Cc1cc(N2CCN(c3ccccc3)CC2)nc(N2CCOCC2)n1	12% (inactive)
Cc1ccc(CSc2nnc(-c3cnccn3)n2C)cc1	-17.8% (inactive)
O=c1c(-c2ccccc2)coc2cc(O)ccc12	15.5% (inactive)
COC(=O)c1ccc(COc2cc([N+](=O)[O-])cc3cccnc23)cc1	5.56% (inactive)
N=C(N)SCc1cccc2ccccc12	35.6% (inactive)
C#CCOCCOCCOCCNc1nc(N2CCN(C(=O)[C@H](CCC(=O)O)n3cc(C(N)CO)nn3)CC2)nc(N2CCN(C(=O)[C@H](CCCCN)n3cc(C(N)[C@H](C)CC)nn3)CC2)n1 (stereo not given in full)	-9.04% (inactive)
C/C(=N\OC(=O)c1ccccc1)c1c(C)nc2cc(C)ccn12	15.7% (inactive)
O=C(NCCc1c[nH]c2ccc(Cl)cc12)c1ccc([N+](=O)[O-])cc1	-3.24% (inactive)
COC(=O)c1ccc(S(=O)(=O)NCc2ccccc2)n1C	15.6% (inactive)
[O-][N+]12CCCCC1CCCC2CO (stereo not given)	-6.34% (inactive)
Cc1ccc(F)cc1NC(=O)N1CCCN(c2ccc(C(F)(F)F)cn2)CC1	1.83% (inactive)
Cc1cc(NC(=O)CSc2nc3ccccc3n2CC(C)C)no1	-2.4% (inactive)
NC(=O)[C@H]1CC2(CC(c3cccc(NC(=O)[C@H]4CCC(=O)N4)c3)=NO2)CN1C(=O)c1ccccc1C(=O)c1ccccc1 (stereo not given in full)	-11.9% (inactive)
Cc1ccc(NNC(=O)C2CCC2)cc1C	6.66% (inactive)

Structure (SMILES)	inhibition
O=C(Nc1sc2c(c1-c1nc3ccccc3[nH]1)CCCC2)C1CC1	80.4% (active)
CC1CN(c2nc(Nc3ccccc3)nc(N)c2[N+](=O)[O-])CC(C)O1 (stereo not given)	9.58% (inactive)
NC(=O)C1(C(N)=O)OC1c1ccc(Cl)cc1Cl (stereo not given)	-9.68% (inactive)
CCC(=O)c1ccc(OCC(=O)Nc2ccc3nc(C)sc3c2)cc1	0.17% (inactive)
Cn1c(=N)n(CC(O)c2ccccc2)c2ccccc21 (stereo not given)	14.2% (inactive)
O=C(CC(O)(C(F)(F)F)C(F)(F)F)Nc1ccc(Cl)c(Cl)c1	86% (active)
Cc1noc(C)c1C(=O)OCC(=O)N1CCN(S(=O)(=O)c2ccc3ccccc3c2)CC1	4.18% (inactive)
CC(C)c1ccc2c(c1)c(SC(C)(C)C)c(CC(C)(C)C(=O)O)n2Cc1ccc(Cl)cc1	-15.8% (inactive) and 96.6% (active)
C=CCNC(=S)N/N=C/c1ccc(C)s1	-20% (inactive)
Cc1cc(=O)[nH]c2nnnn12	8.36% (inactive)
COc1ccc(NS(=O)(=O)c2ccc(NC(=S)NC(=O)/C=C/c3ccc(C)cc3)cc2)nn1	95.5% (active)
CCCSc1nc2c(c(=O)[nH]c(=O)n2C)n1CCc1ccccc1	19.8% (inactive)
Cn1c(=O)c2[nH]c(NCC3CCCO3)nc2n(-c2ccccc2)c1=O (stereo not given)	8.41% (inactive)
C=CCn1cc(-c2cccc(C(F)(F)F)c2)cc(C#N)c1=O	5.76% (inactive)
CC(C)(C)NC(=O)NC(=O)COC(=O)CCC1CCCCC1	80.2% (active)
CC(C)(C)c1ccc(/C=C2\Oc3c(ccc(O)c3CN3CCN(CCO)CC3)C2=O)cc1	-15.1% (inactive)
CC1(C)CCCC2=C1CC1C(=O)N(c3ccccc3)C(=O)C1C2 (stereo not given)	12% (inactive)
Cn1c(SCC(=O)Nc2ccc(Cl)cc2)nc(O)cc1=O	-3.96% (inactive)
O=C1NNC(c2ccccc2)=N/C1=C\c1ccc(Cl)cc1	24.3% (inactive)
CC(=O)c1cc(NC(=O)c2ccccc2)c(=O)oc1/C=C/N(C)C	11.8% (inactive)
Cc1ccc(S(=O)(=O)N(C)CC(=O)OCC(=O)Nc2ccccc2)cc1	-0.65% (inactive)
Fc1cccc2ncnc(OCc3ccccc3)c12	-2.5% (inactive)
Cc1cc(Oc2ccc(Cl)cc2)nc(SCC(=O)c2ccccc2)n1	70.2% (active)

Structure (SMILES)	inhibition
CS(=O)(=O)c1ccc(Cl)c(NC(=O)Nc2ccccc2)c1	2.73% (inactive)
Nc1ccccc1C(=O)NC1CCCCNC1=O (stereo not given)	13.6% (inactive)
CCC1S/C(=N/N=C/c2ccco2)NC1=O (stereo not given)	40.4% (inactive)
Cc1ccc(C(=O)N2CCCC(c3ccccc3)=N2)cc1	78.5% (active)
Cc1ccc(C2=Nc3c(ccc4ccccc34)C(c3ccncc3)=NN2)cc1	64.5% (inactive)
COc1ccc(-n2cnnc2SCC(=O)Nc2cccc([N+](=O)[O-])c2)cc1	5.96% (inactive)
Cc1ccc(OCC(=O)Nc2nnc(-c3ccco3)s2)cc1	82.2% (active)
CCC1(C)Cc2c(sc3nc(SC)[nH]c(=O)c23)CO1 (stereo not given)	10% (inactive)
CCCN(CCC)S(=O)(=O)c1ccc(C(=O)NNC(=O)c2cc(OC)c(OC)c(OC)c2)cc1	2.06% (inactive)
COc1ccc(C(=O)N/N=C2\CCS(=O)(=O)c3ccc(F)cc32)cc1OC	-0.83% (inactive)
COC(=O)N(NC(=O)C(O)(C(C)C)C(C)C)c1ccccc1	16% (inactive)
COc1ccc(NS(=O)(=O)c2ccc(Oc3c(C#N)cccc3C#N)cc2)cc1	54.8% (inactive)
CC(C)=C1SC(N2CCN(c3ccc(C)c(Cl)c3)CC2)=NC1=O	23.3% (inactive)
Cc1noc(C)c1-c1nc(CSc2ccc(Cl)cc2)no1	20.1% (inactive)
NCC(=O)c1cccc2ccc[n+]([O-])c12	-8.9% (inactive)
COC(=O)CSc1ncnc2c1cnn2-c1ccc(C)cc1C	-4.08% (inactive)
Clc1ccc(CSc2nnc3c(n2)[nH]c2ccccc23)cc1	10.8% (inactive)
COc1c(N2CCN(C(=S)Nc3ccccc3F)C(C)C2)c(F)cc2c(=O)c(C(=O)O)cn(C3CC3)c12 (stereo not given)	2.97% (inactive)
CCOC(=O)CN/C=C(\C#N)c1ccc(F)cc1	-6.58% (inactive)
CCOC(=O)Cn1c2c(c(-c3ccccc3OC)cc1=O)CCCC2	77.2% (active)
COC(C[C@H](O)CC(=O)COCc1ccccc1)OC	17.8% (inactive)
NC(=O)COc1ccc(NC(=O)c2ccccc2-c2ccccc2)cc1	6.67% (inactive)
Cc1ccc(NC(=O)Nc2cccc(C(F)(F)F)c2)nc1	-25.1% (inactive)

Structure (SMILES)	inhibition
Cc1ccc(NC(=O)Nc2ccc3oc(C)nc3c2)cc1	-9.69% (inactive)
C/C(=N\NC(=S)NCc1ccccc1)c1ccc(Cl)cc1	16.1% (inactive)
CCS(=O)(=O)Nc1cccc(-c2cc(-c3ccccc3)c3cc(C)ccc3n2)c1	78.8% (active)
Cc1ccc(Cc2cnc(NC(=O)/C(C#N)=C/c3ccc(-c4cccc([N+](=O)[O-])c4)o3)s2)cc1	93.4% (active)
CC(=O)Nc1nc2c(s1)C(=O)NCC(C)(C)C2	12.8% (inactive)
C=CCN(CC=C)S(=O)(=O)c1ccc(C(=O)Nc2sc3c(c2C(N)=O)CCCCC3)cc1	41% (inactive)
CCOc1ccc(-n2cnc3c(=O)[nH]c(N)nc32)cc1	8.78% (inactive)
O=C(CS(=O)(=O)c1ccc(C(F)(F)F)cn1)NNC(=O)c1ccccc1	3.02% (inactive)
c1ccc(CC2CCN(c3nc4ccccc4n4cnnc34)CC2)cc1	76.1% (active)
Cc1cccc(C)c1Nc1c(-c2ccccc2O)nc2ncccn12	6.71% (inactive)
O=C(Oc1ccc(-c2nc(-c3ccccn3)no2)cc1)c1ccccc1	83.7% (active)
CC1(C)CC(=O)C(N=Nc2c(F)cccc2F)=C(O)C1	7.79% (inactive)
C=CCNC(=O)c1sc(SC)cc1-c1ccc(Cl)cc1	72.1% (active)
O=C(N/N=C/C=C/c1ccccc1)C1CC1(c1ccccc1)c1ccccc1 (stereo not given)	82.4% (active)
COc1ccc2cc1Oc1ccc(cc1)C[C@H]1c3cc(c(OC)cc3CCN1C)Oc1c(O)c(OC)cc3c1[C@H](C2)N(C)CC3	-41.5% (inactive)
COc1ccc(Cn2c(O)c(/C=C3/C=CC=N3)c(=O)[nH]c2=O)cc1	1.57% (inactive)
Cc1ccc(C)c(SCc2nc3sc(C(=O)O)c(C)c3c(=O)[nH]2)c1	5.2% (inactive)
CC(=O)Nc1ccc(/C=N/Nc2ccc(C(=O)c3c(C)cc4ccccn34)cc2[N+](=O)[O-])cc1	17.2% (inactive)
COc1ccccc1N1CCN(C(=O)c2ccc(S(=O)(=O)N3CCCCC3)cc2)CC1	10.2% (inactive)
Cc1ccc(OCc2nnc(NC(=O)OCC(C)C)s2)cc1	91% (active)
c1ccc2c(NC3C4CC5CC(C4)CC3C5)nc(N3CCOCC3)nc2c1 (stereo not given)	83.1% (active)
